In PubChem BioAssay AID2685 (National Center for Advancing Translational Sciences (NCATS), 2010):
The whole screen tested about 320,000 compounds, of which about 2,100 (0.66%) were called active. Roughly 53% stayed inconclusive and do not appear here. Calls come from the whole dose curve; as a rule, active = well fitted inhibition curve with a large enough effect in the signal ratio, with a control signal flat (not every such curve was filed as active); inconclusive = small, poorly fitted or top-dose-only effect, or effect the other way, or a change in a side signal; inactive = flat fitted curve, though single readings scatter; the % refers to the signal ratio. What follows is part of a selection rich in actives, with near analogues and random picks from the rest.

Assay: qHTS Assay for Lipid Storage Modulators in Drosophila S3 Cells;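 for cell number change: cells counted by Cell Tracker Red CMTPX staining in the red channel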
Conditions: BODIPY lipid droplet fluorescence, 18-24 h, cells fed with added oleic acid; cell number change: measured here: cell count max response; series mostly up to 46.1 µM
In short: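 Laser-scanning cytometry quantifies lipid droplet accumulation (500–530 nm total intensity; droplet/cell object ratio) in oleic acid-fed (400 uM added) Drosophila S3 cells treated with a concentration series. 20 uM Triacsin C defined 100% inhibition.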
Potency is the fitted concentration of half-maximal effect.

Compound | Potency | cell number change | outcome
O=C(NCCO)c1ccccc1O | inactive | 26.5% | 
O=C(Nc1cc2c(cc1Br)OCCO2)c1cccnc1 | inactive | -16.4% | 
COc1cc(/C=N/NC(=O)c2ccc(CN3C(=O)c4cccc5cccc3c45)cc2)cc(OC)c1O | 3.26 µM (active) | -19.2% | 
CN(C)c1ccc(NC(=O)CN2CCC(NC(=O)C3CCCCC3)CC2)cc1 | inactive | 6.84% | 
O=C(COC(=O)C12CC3CC(CC(C3)C1)C2)Nc1ccc2[nH]c(=O)[nH]c2c1 | inactive |  | 
S=C(NCc1ccccc1)NCc1cccc(Cl)c1 | inactive | 7.23% | 
COC(=O)CSc1n[nH]c(=S)s1 | inactive | -9.98% | 
COc1ccccc1/C=C/C(=O)Nc1cccnc1 | 5.8 µM (active) | -14.6% | 
Cc1ccc(N(C(=O)CCC(=O)Nc2cc(C)on2)C(C(=O)NC2CCCC2)c2ccccc2)cc1 (stereo not drawn) | inactive | -13.1% | 
COc1cccc(NC(=O)CCNS(=O)(=O)c2ccc3c(c2)CC(C)N3C(=O)C2CC2)c1 (stereo not drawn) | inactive | 4.78% | 
COc1ccc(-n2c(C)ccc2-c2ccccc2)cn1 | 14.6 µM (active) | 3.52% | 
CC(=O)Nc1ccc(C(=O)Nc2nc(-c3ccccn3)cs2)cc1 | inactive |  | 
COc1ccc(NS(=O)(=O)c2cccc(C(=O)NCC(c3ccco3)N3CCCC3)c2)cc1 (stereo not drawn) | inactive | 21.4% | 
C=CCOc1ccc2ccccc2c1CNn1cn[nH]c1=S | inactive | 10.6% | 
O=S(=O)(Nc1ccc(-c2nc3ccccc3o2)cc1)c1ccccc1 | inactive | -16.6% | 
Cc1nc2nc[nH]n2c(=O)c1CCOC(=O)c1c(F)cccc1F | inactive | -14% | 
Cc1cc(NC(=O)COC(=O)c2ccccc2[N+](=O)[O-])no1 | inactive | -0.913% | 
CCCc1cc(C(=O)Nc2cccc([N+](=O)[O-])c2)cs1 | 20 µM (active) | 24.5% | 
COC(c1ccccc1)c1nnc(CCC(=O)NCCc2ccc(Cl)cc2)o1 (stereo not drawn) | 14.6 µM (active) | -7.97% | 
Cc1cc(C(=O)N/N=C/c2c(CO)cnc(C)c2O)c2ccccc2n1 | 5.17 µM (active) | -19.9% | 
Cc1ccc(S(=O)(=O)NCCCC(=O)N2CCC(C)CC2)cc1 | 16.4 µM (active) | -15.3% | 
CCOc1ccc(CCNC(=O)c2cccc(S(=O)(=O)N3CCN(C(C)=O)CC3)c2)cc1OCC | inactive | -4.38% | 

Compound | Potency | cell number change | outcome
C#CCOc1ccc(C2C3=C(CC(C)(C)CC3=O)N(CC(=O)O)C3=C2C(=O)CC(C)(C)C3)cc1OC | 10.3 µM (active) | -7.42% | 
COc1ccc(NC(=O)CCS(=O)(=O)c2ccc(Cl)cc2)cc1 | inactive |  | 
CCCN(CCC)CCCNC(=O)C1CCC(CNS(=O)(=O)c2cccc3nsnc23)CC1 (stereo not drawn) | inactive | -15% | 
O=C(CCCc1ccccc1)NCCc1ccccc1 | inactive | 1.1% | 
Brc1ccccc1OCCNCc1ccccc1 | inactive | 17.2% | 
O=C(CSc1ccc2nnc(-c3cccnc3)n2n1)Nc1ccccc1 | 0.411 µM (active) | 8.38% | 
CSc1ncccc1C(=O)Nc1cccc(S(=O)(=O)N2CCCCC2)c1 | 16.4 µM (active) | 0.775% | 
CCC(CC)c1nnc(NC(=O)CN2C(=O)NC3(CCCC3)C2=O)s1 |  | 9% | inactive [at 0.369 µM]
CSc1nc(-c2ccc(C)cc2)nc(C(Cl)Cl)n1 | inactive | 10.6% | 
CSc1nnc(-c2ccccc2)c(-c2ccccc2)n1 | inactive | -3.83% | 
Cc1ccc(N(CC(=O)NC2CCCCC2C)S(=O)(=O)c2c(C)noc2C)cc1 (stereo not drawn) | inactive | 1.18% | 
O=C(NC1CCS(=O)(=O)C1)c1cccc(Br)c1 (stereo not drawn) | inactive | -19.9% | 
COc1cc2c(cc1OC)C(C(=O)NCc1cccnc1)C(c1cccnc1)N(C)C2=O (stereo not drawn) | inactive | -0.81% | 
CCc1c(C)sc(NC(=O)c2cccs2)c1C#N | inactive | -15.6% | 
O=C(NC1CCCCC1)N(CCN1CCCC1)Cc1cc2cc3c(cc2[nH]c1=O)OCCO3 | inactive |  | 
CCCCOc1ccc(-c2nnc(-c3cc[n+](C)cc3)o2)cc1 | inactive | 0.955% | 
CN(C(=O)C1CCOC1)c1nnc(-c2ccncc2)s1 (stereo not drawn) | inactive |  | 
O=C(CSc1nc2ccc(S(=O)(=O)N3CCOCC3)cc2[nH]1)N1CCOCC1 | 18.4 µM (active) | 8.23% | 
CNC(=S)NNC(=O)Cn1ccc(C)n1 | inactive | -2.68% | 
CCN1CCN(C(=O)CNC(=O)c2nn(-c3ccc(OC)cc3)c(=O)c3ccccc23)CC1 | inactive | 8.11% | 
COc1ccc(N2C(=O)C3CCCN3C2c2cccs2)cc1 (stereo not drawn) | 8.2 µM (active) |  | 
Cc1ccccc1Nc1nccc(N(C)C)c1C#N | inactive | -17.6% | 

Compound | Potency | cell number change | outcome
O=C(N[C@H]1CC1c1ccccc1)c1ccc([N+](=O)[O-])cc1 (stereo partly drawn) | inactive | -1.22% | 
O=C(CNc1ccc2ccccc2c1)N/N=C/c1ccc([N+](=O)[O-])o1 | inactive |  | 
Cc1ccc2nc(/C(C#N)=C\c3ccc(Oc4ccc(C(F)(F)F)cc4[N+](=O)[O-])cc3)[nH]c2c1 | inactive | 1.55% | 
COc1ccc(C(=O)N/N=c2\oc3ccccc3cc2C(=O)NCc2ccccc2)cc1 | inactive | 2.22% | 
COc1ccc(-c2cc(C(=O)NN)[nH]n2)cc1OC | inactive | 0.0556% | 
O=C(Nc1ccc(F)c(F)c1)c1ccc2c(c1)OCO2 | inactive | -8.99% | 
O=C(NCCN=C1NS(=O)(=O)c2ccccc21)c1ccncc1 | inactive | -9.37% | 
COc1cc(C2NC(=O)NC(C)=C2C(=O)OC(C)(C)C)ccc1OCC(N)=O (stereo not drawn) | inactive | 1.52% | 
COc1ccc(-c2cc(CCCC(=O)NCCc3cc(OC)ccc3OC)no2)cc1 | inactive | 4.57% | 
CS(=O)(=O)N(CC(=O)N1CCN(c2ccccc2F)CC1)C1CCCCC1 | inactive | -9.38% | 
COC(CNC(=O)CN1CCN(Cc2ccc(F)cc2Cl)C1=O)OC | inactive | -2.41% | 
O=C(O)CCCCN1C(=O)/C(=C\c2ccc(OCc3ccccc3)c(OCc3ccccc3)c2)SC1=S | inactive | -10.9% | 
C/C(=N\NC(=O)c1ccn(C)n1)c1ccc(NC(=O)C2CCC2)cc1 | 13 µM (active) | -21.2% | 
CCc1nc2ccc(C(=O)NCCc3ccco3)cc2nc1CC | 6.51 µM (active) | 5.81% | 
O=C(Nc1cccc(NC(=O)c2ccc(Br)o2)n1)c1ccc(Br)o1 | inactive | -4.87% | 
CCCCNC(=O)CCn1c(=O)c2cccn2c2ccc(F)cc21 | inactive | -8.11% | 
O=C(NCCCn1ccnc1)c1ccc2ccccc2c1 | inactive |  | 
O=C(CN1C(=O)NC2(CCc3ccccc32)C1=O)c1ccc(Br)s1 (stereo not drawn) | 4.11 µM (active) | 10.8% | 
COc1ccc(NC2CCCN(C(=O)COc3ccc(C)cc3)C2)cc1 (stereo not drawn) | 2.06 µM (active) | -19.8% | 
CC1OC2(OC1C)C(=O)Nc1ccccc12 (stereo not drawn) | inactive |  | 
Cc1ccc(C(=O)N2C3=C(CCCC3)C(=O)NC23CCCCC3)cc1 | inactive | 3.44% | 
COc1ccc(CC(=O)NNC(=O)CSc2nnc(C)n2-c2ccccc2)cc1 | inactive | -9.57% | 
